# Screening results from PubChem.
# DRD3 agonist = activates the human D3 dopamine receptor; P35462; D3R DiscoveRx beta-arrestin cells, luminescence, 90 min; max activation, %; 0.58% of 410,000 active; AID 652048; in the data active = max activation above about 30%
# Target sequence (P35462 whole entry, looked up): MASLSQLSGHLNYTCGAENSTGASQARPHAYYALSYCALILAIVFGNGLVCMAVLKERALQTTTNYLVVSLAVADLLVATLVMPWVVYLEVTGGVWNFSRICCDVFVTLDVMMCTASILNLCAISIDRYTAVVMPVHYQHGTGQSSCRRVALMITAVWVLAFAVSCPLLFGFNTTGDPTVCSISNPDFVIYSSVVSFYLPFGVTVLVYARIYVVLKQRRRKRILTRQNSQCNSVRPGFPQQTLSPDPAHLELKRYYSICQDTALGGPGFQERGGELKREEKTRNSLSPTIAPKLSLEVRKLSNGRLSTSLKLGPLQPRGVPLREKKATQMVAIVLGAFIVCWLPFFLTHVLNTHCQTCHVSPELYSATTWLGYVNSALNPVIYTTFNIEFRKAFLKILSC
#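 Cells at 1500/well, incubated overnight, then treated with pinned compounds (dopamine as control) for 90 min at 37 degrees C. DiscoveRx reagent added for 30 - 60 minutes at room temperature; luminescence read.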
# ClpP mod = qHTS Assay for Activators of ClpP; ATP-dependent Clp protease proteolytic subunit (Bacillus subtilis (strain 168)), P80244; purified B. subtilis ClpP, FRET peptide cleavage, 20 min; Potency, µM (titrated, usually from 57.5 µM); 1.9% of 340,000 active; active = well fitted falling curve with a large enough effect; inconclusive = small, poorly fitted or top-dose-only effect; inactive = no such curve, though single readings can be large or run the other way; also: the source files actives as falling curves though it sought activators and does not explain the sign; nearly all actives have a fitted effect of over 65% in size
# Target sequence (P80244 whole entry, looked up): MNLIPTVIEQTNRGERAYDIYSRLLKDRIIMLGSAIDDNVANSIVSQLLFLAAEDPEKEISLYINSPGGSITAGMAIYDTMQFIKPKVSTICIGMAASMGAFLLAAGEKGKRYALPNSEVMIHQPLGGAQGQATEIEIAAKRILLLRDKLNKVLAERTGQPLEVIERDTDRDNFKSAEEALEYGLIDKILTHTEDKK
#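 ClpP 10 microg/mL final, pH 8 Tris/KCl buffer with BSA, glycerol, Tween-20; compound pinned in; FRET-FV substrate; RT 20 min; Ex320/Em430; ΔFRET vs ADEP 5.8 microM, DMSO, no enzyme.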
# IL-1B inflam inh = blocks inflammasome-driven IL-1 beta release; THP-1 LPS/ATP IL-1B secretion, AlphaLISA, 16 h; stronger effect = lower value; activity change, % at 57.5 µM; 4.7% of 360,000 active; AID 743279; in the data active = activity change below about -50%; inconclusive = mostly about -30% to -49%
#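 THP-1 cells pretreated 1 hr with compounds (up to 57.5 uM final), then stimulated with LPS (250 ng/mL final) plus ATP (1.25 mM final); secreted IL-1B measured by AlphaLISA after 16 hr, decreased signal indicating inhibition.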
# TDP1 cell noCPT = qHTS for Inhibitors of human tyrosyl-DNA phosphodiesterase 1 (TDP1): qHTS in cells in absence of CPT | DT40 Tdp1-/- hTDP1 cells, no CPT, ATP luminescence, 48 h | Potency, µM (titrated, usually from 46.2 µM), hits mostly inhibitors | 15% of 420,000 active | AID 686978, 2013; also: nearly all actives have a fitted effect of over 55% in size
#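 Chicken DT40 Tdp1-/- cells stably complemented with human TDP1 were seeded at 400 cells/well with DMSO in place of 20 nM camptothecin. After compound pinning, cells grew at least 48 hr at 37 °C; viability read by CellTiter-Glo luminescence.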
# DT40 TDP1 CPT = growth inhibition of DT40 Tdp1-/-;hTDP1 cells with camptothecin (screen for TDP1 inhibitors); AID 686979; 12% of 420,000 active; chicken DT40 Tdp1-/-;hTDP1 cells + 20 nM CPT, ATP luminescence, 48 h; Potency, µM (series often up to 46.2 µM), actives largely listed as inhibitors; also: nearly all actives have a fitted effect of over 55% in size
#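 Chicken DT40 Tdp1-/- cells stably complemented with human TDP1 were seeded at 400 cells/well in medium containing 20 nM camptothecin, exposed to pin-transferred compounds, and grown at 37 °C for at least 48 hr. Viability was read as ATP luminescence.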
# DRD3 antagonist = antagonists of human D3 dopamine receptor. P35462. D3R cells, DiscoveRx beta-arrestin luminescence, antagonist mode; stronger effect = lower value. max response, negative = inhibition, %. 2.5% of 360,000 active. AID 652054; in the data active = max response below about -50%; inconclusive = no clear call, values can overlap the other calls
#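 Cells plated overnight at 1500 cells/well, then exposed to library compounds with dopamine controls for 90 minutes at 37 degrees C. DiscoveRx reagent added for 30–60 minutes at room temperature; luminescence read, quantitative HTS format.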
# A number is an active result; n = inactive; u = inconclusive; x = no result shown. In the library only some 21% were active in any assay of this set; here they are far more common. Unless noted, calls follow the shape of the dose curve; as a rule, active = well fitted inhibition curve with a large enough effect; inconclusive = small, poorly fitted or top-dose-only effect; inactive = flat fitted curve, though single readings scatter.
SMILES,DRD3 agonist,ClpP mod,IL-1B inflam inh,TDP1 cell noCPT,DT40 TDP1 CPT,DRD3 antagonist
CC1CN(CCN2CC(C)N(C=O)CC2C)C(C)CN1C=O (centres undefined),n,n,n,n,n,n
O=C(Cc1ccc(NC(=O)N2CCCCc3ccccc32)cc1)NCc1ccccc1,n,n,x,23.1µM,23.1µM,x
CC1CCN(c2oc(-c3cccs3)nc2S(=O)(=O)c2ccc(Cl)cc2)CC1,n,n,x,13µM,u,x
O=C(C1CCCCC1)N(Cc1ccccc1)c1ccccn1,n,n,n,u,u,n
Nc1c(S(=O)(=O)c2ccccc2)nnn1-c1ccccc1,n,n,n,n,n,n
O=C(CCc1ccccc1)N[C@@H]1c2ccccc2CC[C@H]1OCc1ccccc1,n,n,n,12µM,u,n
NS(=O)(=O)c1ccc(NC(=O)c2cccc(N3C(=O)c4ccccc4C3=O)c2)cc1,n,x,n,n,n,n
CC(Oc1ccc(Cl)cc1)C(=O)NCCN1C(=O)S/C(=C\c2cccnc2)C1=O (centres undefined),n,n,-78,18µM,21µM,n
COc1ccc(OC)c(CN2CCN(C(=O)c3cc4ccccc4cc3O)CC2)c1,n,n,n,u,u,n
COc1ccc(NC(=O)Cn2c(C)cc(=O)c3ccccc32)cc1,n,n,n,12µM,10µM,n
O=c1c(-c2ccc(F)cc2)nc2cnc(Oc3ccccc3)nc2n1Cc1cccs1,x,x,x,n,u,x
COCCn1ccc2c(OCC(=O)Nc3cccc(C(F)(F)F)c3)cccc2c1=O,n,n,x,23.1µM,u,x
CC(=O)N1CCN(S(=O)(=O)c2cccc(C(=O)Nc3nc4c(s3)CCCC4)c2)CC1,n,n,n,u,u,n
CC(C)(C)c1ccc(S(=O)(=O)N2CCc3nc4ccccc4c(C(=O)O)c3C2)cc1,n,n,n,n,n,n
O=c1[nH]cnc2c1ncn2-c1ccc(N(CCO)CCO)cc1,n,n,n,n,n,n
CCCC[C@@H](CN[C@H](C)CNC)NCC1CCC(C(C)(C)C)CC1 (some centres undefined),n,n,-67.0,6.51µM,5.8µM,n
O=C1CCCN1CCCNCC(O)c1ccccc1 (centres undefined),n,x,n,n,n,n
CCc1c(N)nc(N)nc1Nc1ccccc1C,n,n,n,16µM,u,n
O=C1CC(c2ccc(Cl)c([N+](=O)[O-])c2)c2ccc3ccccc3c2N1 (centres undefined),n,n,n,u,u,n
O=C(COC(=O)c1n[nH]c2ccccc12)NC(=O)NC12CC3CC(CC(C3)C1)C2,n,n,n,9.2µM,13µM,n
Cc1ccc(N/N=C(/Sc2nnnn2-c2ccccc2)C(=O)c2ccccc2)cc1,n,n,n,u,29µM,n
O=C(NCc1ccccc1F)c1cc2ccccn2n1,n,n,x,u,n,x
Cc1ccn2c(Nc3ccccc3C)c(-c3cccnc3)nc2c1,n,n,n,u,16.4µM,n
COc1ccc(-c2nc3ccccc3o2)cc1NC(=O)c1ccc(-c2ccc(Br)cc2)o1,n,n,x,n,n,x
CCc1cccc(CC)c1-n1nnc2c(sc3nc(C)cc(C)c32)c1=O,n,n,x,u,u,x
SMILES,DRD3 agonist,ClpP mod,IL-1B inflam inh,TDP1 cell noCPT,DT40 TDP1 CPT,DRD3 antagonist
O=C(NNc1c(Cl)cccc1Cl)c1sc2ccccc2c1Cl,x,n,x,n,n,x
O=c1c2cn(Cc3ccc(F)cc3)c3ccc(F)cc3c-2nn1Cc1ccc(F)cc1,n,x,n,n,n,n
Cc1cc(=O)nc2c3ccccc3n(CC(=O)NCCC3=CCCCC3)n12,n,n,n,n,n,n
CC(C)C[C@H](NC(=O)c1[nH]cnc1C(=O)N[C@@H](Cc1ccccc1)C(=O)OC(C)(C)C)C(=O)OC(C)(C)C,n,n,-50,u,16µM,u
COc1ccc(Cl)cc1NC(=O)CSc1nc2ccccc2nc1N1CCCCC1,n,n,x,21µM,u,x
CN(C)c1ccc(C2CNC(c3ccc(Cl)c([N+](=O)[O-])c3)c3[nH]c4ccccc4c32)cc1 (centres undefined),n,n,n,18µM,23µM,n
N#Cc1cccc(NC(=O)CNc2cccc(S(=O)(=O)N3CCCC3)c2)c1,n,x,n,u,u,n
Cn1cc(-c2cc3n(n2)CCC(=O)N3CCCC(=O)Nc2ccccc2F)c2ccccc21,n,n,x,23µM,u,x
CCN(CC)S(=O)(=O)c1cc(NC(=O)c2ccc3c(c2)NC(=O)C(C)S3)ccc1C (centres undefined),n,n,-58,21µM,21µM,n
Cc1ccc(NC(/C=C/N(C)C)=C/C(=O)C(F)(F)F)c(C)c1,n,x,n,16µM,16µM,n
COC1=Nc2ccccc2N2CCN=C12,n,n,n,n,n,n
COc1ccc2c(c1)NC(c1ccc(N(C)C)cc1)c1cccn1-2 (centres undefined),n,x,n,15µM,u,n
COC(=O)c1ccccc1NC(=O)COCc1cc(-c2cccs2)on1,n,n,x,u,u,x
CC(C)CCCC(C)CCCC(C)CCCCC(C)CCCC(C)CCCC(C)C (centres undefined),n,x,x,n,n,x
CCOc1ccc(-n2c(SCC(=O)Nc3ccc(Br)cc3)nc3n[nH]c(C)c3c2=N)cc1,n,x,n,7.3µM,13µM,n
CNC(=S)N/N=C/c1ccccc1Cl,n,u,-50,u,u,n
COc1ccccc1CN1C[C@@H]2C[C@@H](C3=Cc4cccc(OC)c4OC3)N3CCC[C@@]23C1=O,n,x,n,u,u,n
CC(=O)NCCCc1nc2ccccc2n1Cc1ccc(C)cc1,n,n,n,n,n,n
CCCCCCCn1c(NC(=O)CC)nc2ccccc21,n,x,x,21µM,u,n
C=CCOc1nc2c(c(=O)n(C)c(=O)n2C)n1Cc1c(Cl)cccc1Cl,n,n,n,21µM,u,n
Cc1cc(O)c(C(=O)/C=C/c2ccccc2O)c(=O)o1,n,n,u,29.1µM,23.1µM,n
Cc1ccccc1-c1nnc(SCC(=O)NC2CCCC2)n1C,n,n,n,n,n,n
